# ssDAF12 agonist: S. stercoralis DAF-12 nuclear receptor activators, primary screen, cell-based, luminescence, HEK293, GRIP1 co-expression, lit1-tk-luc; HEK293 ssDAF-12/GRIP1 lit1-tk-luc reporter; % of 3 µM dafachronic acid response; 1% of 370,000 active; activation, % at 6.8 µM; Nuclear hormone receptor DAF-12 (Strongyloides stercoralis);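 active = activation above the mean over all tested compounds plus 3 SD, cut at about 0.9% in these data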;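 note: 0% = DMSO-only wells and 100% = 3 µM delta7-dafachronic acid wells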
# DAX1 inh-1: DAX1 (NR0B1) inhibitors on StAR promoter, primary screen, cell-based, luminescence, SF-1 (NR5A1), full-length DAX-1 | HEK293T StAR-luciferase reporter, SF-1/DAX-1 repression relief | inhibition, % at 6.8 µM | 1.1% of 370,000 active | AID 652010, 2013;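 active = inhibition above the mean over all tested compounds plus 3 SD, cut at about 3.6% in these data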;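 note: 0% = DAX-1 cells with DMSO and 100% = cells lacking DAX-1 with DMSO; higher inhibition means more luminescence from relief of DAX-1 repression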
# hgDAF12 agonist: H. glycines DAF-12 receptor agonists, primary screen, cell-based, luminescence, HEK293, GAL4 fusion, UAS-luciferase. Nuclear hormone receptor DAF-12 (Heterodera glycines), GAL4 fusion. HEK293 GAL4-hgDAF12 UAS-luciferase reporter, agonist luminescence; normalized to butyrate control. activation, % at 6.8 µM. 1.8% of 370,000 active. AID 687014, 2013;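 active = activation above a cutoff set at the mean of all screened compounds plus 3 SD, cut at about 10% in these data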;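 note: 0% = DMSO wells and 100% = sodium butyrate wells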
# hcDAF-12 act: H. contortus DAF-12 nuclear receptor activators, primary screen, cell-based, luminescence, HEK293, lit1-tk-luc reporter; activation, % at 6.8 µM; 1.4% of 370,000 active; AID 652067, 2013; HEK293 hcDAF-12 lit1-tk-luc reporter; 0% DMSO, 100% Δ7-dafachronic acid;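 active = activation above the mean of all tested compounds plus 3 SD, cut at about 5.5% in these data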;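 note: 100% = response to 3 µM Δ7-dafachronic acid high control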
# DAX1 inh-2: DAX1 (NR0B1) inhibitors, primary screen, cell-based, HEK293, Gal4-DAX1, luciferase luminescence. inhibition, % at 6.75 µM. 0.99% of 340,000 active. HEK293 Gal4-DAX1 luciferase reporter;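 active = inhibition above the mean over all tested compounds plus 3 SD, cut at about 4.2% in these data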;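 note: 0% = DAX1-transfected cells with DMSO and 100% = empty-vector control cells with DMSO; inhibition shows as a rise in luminescence from relieved DAX1 repression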
# DAX1 inh confirm: DAX1 (NR0B1) inhibitors relieving SF-1 repression, confirmation, cell-based, luminescence, HEK293T, full-length DAX-1, SF-1 activated StAR promoter | shares compounds with DAX1 inh-1 | HEK293T StAR-promoter luciferase reporter, SF-1/DAX-1 repression | inhibition, % at 6.8 µM | 87% of 2,400 active | AID 652134, 2013;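 active = inhibition above the average of every tested compound plus 3 SD, cut at about 3.8% in these data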;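 note: 0% = DAX-1 cells with DMSO and 100% = no DAX-1 control cells with DMSO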
# SF1 AF2mut Luc: StAR reporter signal changes without DAX1, counter-screen for DAX1 inhibitor project, cell-based, luminescence, AF-2 mutant SF-1, transactivation; shares compounds with DAX1 inh-1; HEK293 StAR-luciferase, SF-1 AF2 mutant; inhibition, % at 6.8 µM; 78% of 2,400 active; AID 652136, 2013;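 active = inhibition above the mean of all tested compounds plus 3 SD, cut at about 3% in these data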;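 note: 0% = DAX-1 transfected cells with DMSO and 100% = cells without DAX-1 with DMSO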
# LXR ag: LXR agonists, Gal4 luciferase reporter, confirmation, counter-screen for hcDAF-12 agonist project, cell-based, luminescence, HEK293, H. contortus campaign | shares compounds with hcDAF-12 act | HEK293 Gal4-LXR tk-luc reporter, 24 h; normalized: DMSO 0%, positive control 100% | activation, % at 6.8 µM | 3,400 tested, under 10 active;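 active = mean percent activation of the reporter above a cutoff set as the average over tested compounds plus their standard deviation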
# Target sequence (P55055 whole entry, looked up, the tested form may be a part): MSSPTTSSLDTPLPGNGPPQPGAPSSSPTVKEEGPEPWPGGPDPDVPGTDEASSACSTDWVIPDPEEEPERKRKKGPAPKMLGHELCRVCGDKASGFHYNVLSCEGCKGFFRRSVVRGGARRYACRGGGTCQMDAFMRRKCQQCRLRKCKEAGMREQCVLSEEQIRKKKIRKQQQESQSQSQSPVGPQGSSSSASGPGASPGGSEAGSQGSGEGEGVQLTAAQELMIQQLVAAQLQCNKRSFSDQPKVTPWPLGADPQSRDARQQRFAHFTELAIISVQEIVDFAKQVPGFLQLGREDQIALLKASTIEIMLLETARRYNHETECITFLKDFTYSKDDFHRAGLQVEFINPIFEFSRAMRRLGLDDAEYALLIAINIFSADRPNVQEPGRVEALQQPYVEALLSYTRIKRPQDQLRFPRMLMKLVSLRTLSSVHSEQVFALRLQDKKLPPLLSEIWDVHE
# hcDAF12 ag: H. contortus DAF-12 receptor agonists, confirmation, cell-based, luminescence, HEK293, lit1-tk-luc, triplicate. shares compounds with hcDAF-12 act. HEK293 hcDAF-12 lit1-tk-luc reporter; % of Δ7-dafachronic acid response. activation, % at 6.8 µM. 61% of 3,400 active. AID 743032, 2013;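 active = mean activation across triplicate tests above the threshold derived from the earlier primary screen, cut at about 5.5% in these data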;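 note: 0% = DMSO only wells and 100% = 3 µM Δ7-dafachronic acid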
# * = called active by the depositor; . = no result shown. In the library only some 4.1% were active in any assay of this set; here they are far more common.
SMILES,ssDAF12 agonist,DAX1 inh-1,hgDAF12 agonist,hcDAF-12 act,DAX1 inh-2,DAX1 inh confirm,SF1 AF2mut Luc,LXR ag,hcDAF12 ag
Cc1ccc(-n2c(SCC(=O)Nc3ccc(Oc4ccccc4)cc3)nnc2-c2cccc(C)c2)cc1,-2,-1,-1,1,.,.,.,.,.
C/C(=N\Nc1ccc(C(=O)O)cc1)c1ccc(Br)cc1,1,5.1*,19*,12*,-3,16*,5.3*,2,14*
Clc1ccccc1OCc1nc(-c2ccccn2)no1,1,5.7*,11*,6.6*,1,14*,6.6*,1,7.8*
COCC(=O)Nc1nnc(-c2ccc(C(C)(C)C)cc2)s1,0,4.8*,19*,10*,4,14*,7.4*,1,6.2*
COCC1CCN(C(=O)c2cc(COc3ccc(OC)c4ccccc34)on2)C1 (stereo not drawn),1,5.6*,11*,8.1*,2,5.4*,5.1*,1,7.7*
CC(C)(O)C#Cc1ccc(C(=O)NCCC(=O)O)s1,-1,0,-1,-2,0,.,.,.,.
N/C(=N\OC(=O)c1cccc(F)c1)c1ccccn1,0,11*,9,8.2*,-1,12*,5.2*,1,5
COc1ccc(Cl)c2c1[nH]c1nc(SCc3ccccn3)nnc12,1.6*,11*,15*,8.6*,2,10*,3,1,6.1*
Cc1ccc(NC(=O)C/C(N)=N/OC(=O)Nc2ccc(C)c(Cl)c2)cc1,-1,2,8,1,0,.,.,.,.
CCCC1CCC2(CC1)CCC2OC(=O)Nc1ccc(F)cc1 (stereo not drawn),-2,.,3,-2,.,.,.,.,.
CCc1ccc(-c2cc(C(=O)Nn3cnnc3)c3ccccc3n2)cc1,1,6.0*,6,11*,-5,11*,4.2*,1,11*
Clc1ccc(-c2nc3n(n2)Cc2ccccc2-3)cc1,3.5*,5.1*,17*,17*,3,13*,5.5*,2,24*
COc1ccc2c(C)cc(SCC(=O)NC3CCCC3)nc2c1,-1,-2,-1,0,0,.,.,.,.
Cn1cc(CNC(=O)c2ccc3nc(Cc4ccccc4F)oc3c2)cn1,0,1,4,3,1,.,.,.,.
O=C(C[C@H]1C[C@H](C(=O)N2CCCCC2)[C@@]2(CCc3ccccc3)c3[nH]c4ccc(Cl)cc4c3CCN2C1=O)NCc1ccco1,0,2,-3,-1,1,.,.,.,.
CCC(=O)c1ccc(OCc2ccc(C(=O)OC)cc2)c(OC)c1,-2,0,-1,4,1,.,.,.,.
COc1ccc(CCNC(=O)Cn2nc(-c3ccccc3)ccc2=O)cc1,-1,-1,-3,1,.,.,.,.,.
Cc1ccc(/C=C/C(=O)N2CCc3ccccc32)o1,1.3*,5.2*,13*,13*,2,16*,7.3*,2,9.9*
O=C(Nc1ccccc1)Nc1cccc2ccccc12,-1,0,3,1,1,.,.,.,.
NC(=O)c1ccsc1NC(=O)c1ccc2c(c1)CCCC2,2.5*,6.8*,19*,14*,0,12*,7.8*,2,21*
Cn1cc(Cl)c(C(=O)Nc2nc3ccccc3s2)n1,3.3*,7.0*,19*,21*,0,14*,7.3*,2,18*
Cc1cccc(-c2nnc(SCC(=O)Nc3cccc4ccccc34)n2Cc2ccco2)c1,-1,-1,3,-3,.,.,.,.,.
COc1ccc(-c2cc3c(nn2)-c2ccccc2C3=O)cc1,2.4*,4.5*,12*,9.4*,1,-2,-3,0,1
C/C(=N\Nc1cccc2cccnc12)c1ccccc1O,4.2*,5.6*,25*,25*,9.6*,14*,4.3*,3,20*
CC(C)N1CCCCC(NC(=O)COCc2ccccc2)C1=O (stereo not drawn),0,0,-3,-1,.,.,.,.,.
SMILES,ssDAF12 agonist,DAX1 inh-1,hgDAF12 agonist,hcDAF-12 act,DAX1 inh-2,DAX1 inh confirm,SF1 AF2mut Luc,LXR ag,hcDAF12 ag
COc1ccccc1NC(CC(=O)c1ccccc1)C(=O)OCC(=O)c1ccc(F)cc1 (stereo not drawn),2.7*,6.2*,18*,18*,1,15*,6.6*,3,19*
COC(=O)[C@]12C[C@H](CC(=O)N3CCOCC3)C(=O)N(Cc3cccc4ccccc34)C1=C[C@H](C(C)C)O[C@@H]2C1CC1,-2,0,-1,-1,.,.,.,.,.
Cc1ccc(-c2nnc(Nc3ccccc3)o2)cc1,0,5.5*,6,8.0*,-5,19*,8.6*,2,6.5*
CC1CCCC(=NNC(=O)C2COc3ccccc3O2)C1 (stereo not drawn),-1,-3,1,1,-2,.,.,.,.
Cc1ccc(N=Nc2cc(C)ccc2N)cc1,2.8*,4.7*,17*,20*,0,18*,8.1*,2,22*
Cc1c[nH]c2cccc(-c3ccc(Cl)cc3Cl)c12,-1,0,2,-2,.,.,.,.,.
O=C(Nc1ccc(NC(=O)c2ccccn2)cc1)C(=O)Nc1ccc2c(c1)OCCO2,-1,1,4,1,0,.,.,.,.
O=C1Nc2ccccc2/C1=C/c1cccnc1,-2,-1,9,-2,-1,.,.,.,.

# Compound activity deposited in PubChem BioAssay by The Scripps Research Institute Molecular Screening Center.
